Records with an inconclusive call do not appear. More than one record can exist for a structure, and the calls need not agree. Calls of active or inactive are those of the source. The call rests on the fitted dose curve; in most records, active means well fitted activation curve with a large enough effect in the repeat runs; inconclusive means weak or mixed curves; inactive means flat fitted curve, though single readings scatter.
On the % scale 0 is the no-effect control and ±100 the full control effect; potency means the concentration at half of the fitted maximal effect.

The experiment can be described thus: A CellTox Green Cytotoxicity Assay to monitor cytotoxicity in HEK293 cells - 40 hour (AID 1224871). Further: nearly all actives have a fitted effect of over 45% in size. Conditions: CellTox Green fluorescence; series mostly up to 76.8 µM; cytotoxicity increase: at the top concentration. In outline:
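Fluorescence from a DNA-binding dye excluded by viable cells was measured repeatedly in the same HEK293 wells (600 cells/well) during continuous compound exposure at 37 C. Each assay gives one read point: 0, 8, 16, 24, 32 or 40 h.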
For `C[C@@H](NCCCc1cccc(C(F)(F)F)c1)c1cccc2ccccc12`, the Potency is 23.9 µM (active).

On to `CC(C)(C)C(=O)OCOC(=O)[C@@H]1N2C(=O)[C@@H](NC(=O)[C@H](N)c3ccccc3)[C@H]2SC1(C)C`, for which the “cytotoxicity increase” value was 0.316% [at 35.3 µM] (inactive).

For the compound `O=[N+]([O-])c1ccccc1Nc1ccccc1`, the “cytotoxicity increase” value is -1.02% (inactive).

Take `CC(C)(C)c1ccc(C(=O)O)cc1`: the “cytotoxicity increase” value was -2.66% (inactive).

On to `CCCCCCCC(=O)[O-].CCCCCCCC(=O)[O-].[Zn+2]`, for which the “cytotoxicity increase” value is 5.92% [at 35.3 µM] (inactive).

As to `CCCCCCCCCCC=O`, the “cytotoxicity increase” value is 5.72% (inactive).

As for `CCCCCCCC[P+](CCCCCCCC)(CCCCCCCC)CCCCCCCC`, the Potency is 6.87 µM (active).

Consider `C[C@H](CCC(=O)O)[C@H]1CC[C@H]2[C@@H]3CC[C@@H]4C[C@H](O)CC[C@]4(C)[C@H]3CC[C@]12C`, for which the “cytotoxicity increase” value is 4.26% (inactive).

With `CC(C)c1ccc2c(c1)CC[C@H]1[C@](C)(CN)CCC[C@]21C`, the Potency was 19.5 µM (active).

`O=C(O)c1ccc(Cl)c(Cl)c1`: the “cytotoxicity increase” value is -7.02% (inactive).

On to `NC(=NCCCCCCN=C(N)/N=C(\N)Nc1ccc(Cl)cc1)/N=C(\N)Nc1ccc(Cl)cc1`, for which the Potency is 15.8 µM (active) [middle of 4 runs].

On to `COc1cccc(N)c1`, for which the “cytotoxicity increase” value was 13.6% (inactive).

As to `CCCCCCCC/C=C/CCCCCCCC1=NCCN1CCO`, the Potency was 30.9 µM (active).

Turning to `Cc1cc(O)c2ccccc2c1O`, the Potency is 9.52 µM (active).

With `O=C1C=CC(=O)N1c1ccc(Cc2ccc(N3C(=O)C=CC3=O)cc2)cc1`, the Potency is 11 µM (active).

Turning to `O=C1C=CC(=O)N1`, the Potency was 17.8 µM (active).

Regarding `CCCCCCCC/C=C\CCCCCCCCOCCO`, the Potency is 31.9 µM (active).

Regarding `Cc1cc(O)c(C(C)(C)C)cc1Sc1cc(C(C)(C)C)c(O)cc1C`, the Potency is 54.8 µM (active).

On to `NNC(=O)c1cccc(C(=O)NN)c1`, for which the “cytotoxicity increase” value was -5.7% (inactive).

For the compound `CCCCCCCCNC(C)C(O)c1ccc(SC(C)C)cc1` (stereo unspecified), the Potency is 16.9 µM (active).

For `C=CC(=O)OCC(CO)(COCC(COC(=O)C=C)(COC(=O)C=C)COC(=O)C=C)COC(=O)C=C`, the Potency was 27.2 µM (active).

Turning to `CC[C@H]1O[C@]2(CC[C@@H]1C)C[C@@H]1C[C@@H](C/C=C(\C)C[C@@H](C)/C=C/C=C3\CO[C@@H]4[C@H](O)C(C)=C[C@@H](C(=O)O1)[C@]34O)O2`, the Potency is 43.3 µM (active).

Regarding `CN(C)[C@@H]1C(=O)C(C(N)=O)=C(O)[C@@]2(O)C(=O)C3=C(O)c4c(O)ccc(Cl)c4[C@@H](O)[C@H]3C[C@@H]12`, the “cytotoxicity increase” value was 18.7% [at 35.3 µM] (inactive).

Regarding `CC(=O)N1CCN(c2ccc(OC[C@H]3CO[C@](Cn4ccnc4)(c4ccc(Cl)cc4Cl)O3)cc2)CC1`, the Potency was 49 µM (active).

As for `COc1ccc(C(=O)/C(Br)=C\C(=O)O)cc1`, the Potency is 24.5 µM (active).

Regarding `CN(C)CCCOC1(Cc2ccccc2)CCCCCC1`, the “cytotoxicity increase” value was 1.21% [at 35.3 µM] (inactive).

On to `Oc1c(Cl)cc(Cl)c2cccnc12`, for which the Potency was 9.52 µM (active).

Regarding `O=C1CCCCCN1SSN1CCCCCC1=O`, the Potency was 49 µM (active).

As to `O=C(c1ccc(O)cc1O)c1ccc(O)cc1O`, the Potency entry was “inactive”.

As to `OCCN1CCN(CC/C=C2/c3ccccc3Sc3ccc(C(F)(F)F)cc32)CC1`, the Potency was 26.8 µM (active).

`Nc1ccc2cc(S(=O)(=O)O)cc(O)c2c1N=Nc1ccccc1C(F)(F)F`: the “cytotoxicity increase” value is -15.2% (inactive).

`CN(C)[C@@H]1C(=O)C(C(N)=O)=C(O)[C@@]2(O)C(=O)C3=C(O)c4c(O)cccc4C[C@H]3C[C@@H]12`: the “cytotoxicity increase” value was -9.56% [at 35.3 µM] (inactive).

On to `C1CCCC1`, for which the “cytotoxicity increase” value is 5.45% (inactive).

In the case of `CCCC(c1cc(C(C)(C)C)c(O)cc1C)c1cc(C(C)(C)C)c(O)cc1C`, the Potency is 49.6 µM (active).

Regarding `Oc1cc2ccccc2c2ccccc12`, the Potency is 15.5 µM (active).

With `Clc1ccccc1C(c1ccccc1)(c1ccccc1)n1ccnc1`, the Potency is 43.6 µM (active) and inactive.

Source of the values: PubChem BioAssay (Tox21).
